# Laboratory results published in the supplement of paper PMC10477191.
# ± gives the standard deviation of the averaged measurements.
# Experiments:
# Test in all cases: odor-evoked OSN spike response (post minus pre-stimulus); higher = stronger neuronal excitation
# Conditions in all cases: odor dilution: 10^-4
# [1] = system: Drosophila ezoana antennal basiconic sensillum ab2
# Procedure, shortened: (§1)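 Recordings came from antennal basiconic sensilla of restrained adult flies, taking up to 3 sensilla per fly, with a tungsten electrode placed at the sensillum base. Each odorant was diluted to 10^−4 in mineral oil or DMSO, and 10 µl was loaded onto filter paper. A 500 ms air pulse carried it into a charcoal-filtered, humidified air stream flowing at 1.5 l min^−1. The value reported is the change in spike frequency from a 1-second window before the stimulus to a 1-second window after it, counted in Auto Spike software and averaged across replicate sensilla.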
# [2] = system: Drosophila ezoana antennal basiconic sensillum ab3
# Procedure, shortened: as §1
# [3] = system: Drosophila ezoana antennal basiconic sensillum ab9
# Procedure, shortened: as §1
# [4] = system: Drosophila virilis antennal basiconic sensillum AB11
# Procedure, shortened: as §1
# [5] = system: Drosophila virilis antennal basiconic sensillum AB2
# Procedure, shortened: as §1
# [6] = system: Drosophila ezoana antennal basiconic sensillum ab1
# Procedure, shortened: as §1
# [7] = system: Drosophila ezoana antennal basiconic sensillum ab8
# Procedure, shortened: as §1
# [8] = system: Drosophila virilis antennal basiconic sensillum AB3
# Procedure, shortened: as §1
# [9] = system: Drosophila virilis antennal basiconic sensillum AB7
# Procedure, shortened: as §1
# [10] = system: Drosophila virilis antennal basiconic sensillum AB8
# Procedure, shortened: as §1
# [11] = system: Drosophila virilis antennal basiconic sensillum AB9
# Procedure, shortened: as §1
# [12] = system: Drosophila virilis antennal basiconic sensillum AB1
# Procedure, shortened: as §1
# [13] = system: Drosophila virilis antennal basiconic sensillum AB6
# Procedure, shortened: as §1
# [14] = system: Drosophila ezoana antennal basiconic sensillum ab4
# Procedure, shortened: as §1
smiles,measurement,setting,value
CC(C)OC(=O)c1ccccc1 [isopropyl benzoate],odor-evoked OSN spike response,[1],91.2 ± 45 spikes/s
same,odor-evoked OSN spike response,[2],54.9 ± 29 spikes/s
same,odor-evoked OSN spike response,[3],58.6 ± 20 spikes/s
same,odor-evoked OSN spike response,[4],54 ± 12 spikes/s
same,odor-evoked OSN spike response,[5],45.6 ± 23 spikes/s
CCCCCOC(C)=O [pentyl acetate],odor-evoked OSN spike response,[6],62.6 ± 43 spikes/s
same,odor-evoked OSN spike response,[2],120 ± 29 spikes/s
same,odor-evoked OSN spike response,[7],122 ± 45 spikes/s
same,odor-evoked OSN spike response,[3],67.9 ± 29 spikes/s
same,odor-evoked OSN spike response,[8],121 ± 16 spikes/s
same,odor-evoked OSN spike response,[9],75.4 ± 13 spikes/s
same,odor-evoked OSN spike response,[10],119 ± 24 spikes/s
same,odor-evoked OSN spike response,[11],80 ± 39 spikes/s
CCOC(=O)c1ccccc1 [ethyl benzoate],odor-evoked OSN spike response,[1],69.5 ± 30 spikes/s
same,odor-evoked OSN spike response,[2],64 ± 27 spikes/s
same,odor-evoked OSN spike response,[3],105 ± 28 spikes/s
same,odor-evoked OSN spike response,[4],23.1 ± 7.8 spikes/s
same,odor-evoked OSN spike response,[11],85.5 ± 21 spikes/s
CCCC(=O)OCc1ccccc1 [benzyl butyrate],odor-evoked OSN spike response,[1],43.7 ± 32 spikes/s
same,odor-evoked OSN spike response,[3],56.9 ± 30 spikes/s
same,odor-evoked OSN spike response,[5],58.8 ± 31 spikes/s
CC(C)=CCCC(C)=CC=O (mixture of isomers) [citral],odor-evoked OSN spike response,[2],52.2 ± 25 spikes/s
same,odor-evoked OSN spike response,[3],55.8 ± 30 spikes/s
CCCC(O)CC (stereo not given) [3-hexanol],odor-evoked OSN spike response,[7],52.3 ± 27 spikes/s
same,odor-evoked OSN spike response,[9],57 ± 28 spikes/s
CCCCCC(C)=O [2-heptanone],odor-evoked OSN spike response,[2],64.7 ± 28 spikes/s
same,odor-evoked OSN spike response,[7],54.2 ± 25 spikes/s
same,odor-evoked OSN spike response,[9],155 ± 25 spikes/s
CCCCCCOC(C)=O [Hexyl acetate],odor-evoked OSN spike response,[2],121 ± 33 spikes/s
same,odor-evoked OSN spike response,[7],88.7 ± 39 spikes/s
same,odor-evoked OSN spike response,[10],35.3 ± 18 spikes/s
same,odor-evoked OSN spike response,[11],53.3 ± 21 spikes/s
CCc1ccc(O)c(OC)c1 [4-Ethylguaiacol],odor-evoked OSN spike response,[2],57.6 ± 32 spikes/s
CCCOC(C)=O [propyl acetate],odor-evoked OSN spike response,[2],50 ± 27 spikes/s
same,odor-evoked OSN spike response,[7],51 ± 32 spikes/s
same,odor-evoked OSN spike response,[3],60.9 ± 37 spikes/s
same,odor-evoked OSN spike response,[11],84.2 ± 24 spikes/s
CCCCCCCC(C)=O [2-nonanone],odor-evoked OSN spike response,[2],57.8 ± 38 spikes/s
CC(=O)OCCC(C)C [Isopentyl acetate],odor-evoked OSN spike response,[2],55.5 ± 29 spikes/s
same,odor-evoked OSN spike response,[7],73.6 ± 38 spikes/s
same,odor-evoked OSN spike response,[3],56.7 ± 36 spikes/s
same,odor-evoked OSN spike response,[11],81.4 ± 33 spikes/s
CC(C)CCO [Isopentyl alcohol],odor-evoked OSN spike response,[7],65.8 ± 25 spikes/s
same,odor-evoked OSN spike response,[9],51.2 ± 14 spikes/s
CCCCCCO [1-hexanol],odor-evoked OSN spike response,[2],53 ± 23 spikes/s
same,odor-evoked OSN spike response,[7],176 ± 44 spikes/s
same,odor-evoked OSN spike response,[9],61.4 ± 22 spikes/s
same,odor-evoked OSN spike response,[10],239 ± 25 spikes/s
same,odor-evoked OSN spike response,[11],28.8 ± 14 spikes/s
C/C=C/C(=O)OCC [Ethyl crotonate],odor-evoked OSN spike response,[1],61.5 ± 39 spikes/s
same,odor-evoked OSN spike response,[3],50.1 ± 30 spikes/s
same,odor-evoked OSN spike response,[5],47.5 ± 26 spikes/s
CCC(=O)OCCC(C)C [Isopentyl propionate],odor-evoked OSN spike response,[7],79 ± 39 spikes/s
same,odor-evoked OSN spike response,[3],66.7 ± 31 spikes/s
same,odor-evoked OSN spike response,[10],56.8 ± 27 spikes/s
same,odor-evoked OSN spike response,[11],86.6 ± 27 spikes/s
CC(=O)CCC=C(C)C [6-methyl-5-hepten-2-one],odor-evoked OSN spike response,[9],150 ± 34 spikes/s
CCOC(=O)C(C)O (stereo not given) [Ethyl lactate],odor-evoked OSN spike response,[6],70.3 ± 53 spikes/s
same,odor-evoked OSN spike response,[2],129 ± 36 spikes/s
same,odor-evoked OSN spike response,[7],51.4 ± 27 spikes/s
same,odor-evoked OSN spike response,[3],66.3 ± 26 spikes/s
same,odor-evoked OSN spike response,[12],128 ± 32 spikes/s
same,odor-evoked OSN spike response,[8],156 ± 44 spikes/s
same,odor-evoked OSN spike response,[13],50 ± 22 spikes/s
same,odor-evoked OSN spike response,[9],52.6 ± 7.5 spikes/s
same,odor-evoked OSN spike response,[10],44.8 ± 12 spikes/s
same,odor-evoked OSN spike response,[11],72.4 ± 20 spikes/s
CCOC(=O)CC(C)O (stereo not given) [Ethyl-3-hydroxybutyrate],odor-evoked OSN spike response,[1],60.9 ± 32 spikes/s
same,odor-evoked OSN spike response,[2],133 ± 55 spikes/s
same,odor-evoked OSN spike response,[7],108 ± 45 spikes/s
same,odor-evoked OSN spike response,[3],59.2 ± 23 spikes/s
same,odor-evoked OSN spike response,[12],70.5 ± 24 spikes/s
same,odor-evoked OSN spike response,[8],167 ± 54 spikes/s
same,odor-evoked OSN spike response,[13],63.2 ± 25 spikes/s
same,odor-evoked OSN spike response,[9],85.6 ± 14 spikes/s
same,odor-evoked OSN spike response,[10],53 ± 9.4 spikes/s
same,odor-evoked OSN spike response,[11],58.3 ± 24 spikes/s
CCCC(=O)CC [3-hexanone],odor-evoked OSN spike response,[6],59.3 ± 31 spikes/s
same,odor-evoked OSN spike response,[2],52 ± 27 spikes/s
same,odor-evoked OSN spike response,[3],51.3 ± 35 spikes/s
same,odor-evoked OSN spike response,[12],76 ± 7.4 spikes/s
same,odor-evoked OSN spike response,[11],65.5 ± 27 spikes/s
C[C@H]1CCC[C@@]2(C)CCCC[C@]12O [geosmin],odor-evoked OSN spike response,[14],119 ± 39 spikes/s
CCOC(C)=O [Ethyl acetate],odor-evoked OSN spike response,[6],56.4 ± 35 spikes/s
same,odor-evoked OSN spike response,[2],60.2 ± 27 spikes/s
same,odor-evoked OSN spike response,[12],69.2 ± 27 spikes/s
same,odor-evoked OSN spike response,[5],65 ± 20 spikes/s
CCCCCCCC(C)O (stereo not given) [2-nonanol],odor-evoked OSN spike response,[2],55 ± 26 spikes/s
COC(=O)c1ccccc1O [Methyl salicylate],odor-evoked OSN spike response,[6],52.1 ± 33 spikes/s
same,odor-evoked OSN spike response,[2],64.8 ± 22 spikes/s
same,odor-evoked OSN spike response,[12],49 ± 22 spikes/s
"CC(O)C(C)O (stereo not given) [2,3-Butanediol]",odor-evoked OSN spike response,[6],68.2 ± 35 spikes/s
same,odor-evoked OSN spike response,[2],51.5 ± 25 spikes/s
same,odor-evoked OSN spike response,[12],71.5 ± 10 spikes/s
same,odor-evoked OSN spike response,[8],67.8 ± 30 spikes/s
same,odor-evoked OSN spike response,[9],66.2 ± 17 spikes/s
COc1ccccc1O [guaiacol],odor-evoked OSN spike response,[3],50.8 ± 26 spikes/s
same,odor-evoked OSN spike response,[13],73.3 ± 47 spikes/s
COC(=O)c1ccccc1 [methyl benzoate],odor-evoked OSN spike response,[1],55.9 ± 36 spikes/s
same,odor-evoked OSN spike response,[3],125 ± 48 spikes/s
same,odor-evoked OSN spike response,[11],86.1 ± 27 spikes/s
CC(=O)C(C)O (stereo not given) [acetoin],odor-evoked OSN spike response,[6],79.9 ± 48 spikes/s
same,odor-evoked OSN spike response,[2],135 ± 51 spikes/s
same,odor-evoked OSN spike response,[3],57.3 ± 30 spikes/s
same,odor-evoked OSN spike response,[12],82.8 ± 39 spikes/s
same,odor-evoked OSN spike response,[8],226 ± 54 spikes/s
same,odor-evoked OSN spike response,[11],97.4 ± 24 spikes/s
C=CC(O)CCCCC (stereo not given) [1-octen-3-ol],odor-evoked OSN spike response,[7],118 ± 51 spikes/s
same,odor-evoked OSN spike response,[3],50.6 ± 26 spikes/s
same,odor-evoked OSN spike response,[13],114 ± 44 spikes/s
same,odor-evoked OSN spike response,[9],106 ± 11 spikes/s
same,odor-evoked OSN spike response,[10],113 ± 14 spikes/s
CCCCCCCC/C=C\CCCCCCCC(=O)O [Oleic acid],odor-evoked OSN spike response,[1],43.9 ± 26 spikes/s
CCCCC(C)=O [2-hexanone],odor-evoked OSN spike response,[2],52.9 ± 26 spikes/s
same,odor-evoked OSN spike response,[9],50.8 ± 8.6 spikes/s
CCCCCC(=O)OCC [ethyl hexanoate],odor-evoked OSN spike response,[2],141 ± 28 spikes/s
same,odor-evoked OSN spike response,[7],77.2 ± 32 spikes/s
same,odor-evoked OSN spike response,[3],56.8 ± 31 spikes/s
same,odor-evoked OSN spike response,[8],153 ± 23 spikes/s
same,odor-evoked OSN spike response,[9],49 ± 24 spikes/s
same,odor-evoked OSN spike response,[10],66.1 ± 8.9 spikes/s
same,odor-evoked OSN spike response,[11],67.4 ± 21 spikes/s
CCCC(=O)OCC [ethyl butanoate],odor-evoked OSN spike response,[5],71.9 ± 26 spikes/s
same,odor-evoked OSN spike response,[9],68.8 ± 9.7 spikes/s
same,odor-evoked OSN spike response,[11],75.9 ± 26 spikes/s
CCCCC(C)O (stereo not given) [2-hexanol],odor-evoked OSN spike response,[2],55 ± 32 spikes/s
same,odor-evoked OSN spike response,[9],61.4 ± 9.6 spikes/s
CC(=O)c1ccccc1 [Acetophenone],odor-evoked OSN spike response,[7],71.8 ± 25 spikes/s
same,odor-evoked OSN spike response,[3],68.3 ± 26 spikes/s
OCCc1ccccc1 [2-phenylethanol],odor-evoked OSN spike response,[7],63.9 ± 26 spikes/s
